The target of test [1] is Lysosomal acid glucosylceramidase (Homo sapiens) (UniProt P04062). In words: Glucocerebrosidase-p2 (AID 348; in the data active = potency below about 10 µM; also: potency is read from the fitted curve at half-maximal effect). The conditions noted are these: purified GBA, blue fluorogenic substrate, 40 min. The method in brief: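 Compounds titrated from 0.6 nM upwards against 0.2 nM enzyme in pH 5.9 citric acid/KH2PO4, taurocholate, tween-20; blue fluorogenic substrate 80 uM, 40 min room temperature, stopped and read Ex 365/Em 440 for AC50.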

Test [2] can be described thus: AP1 Signaling Pathway (AID 357; active = well fitted curve in either direction with a large enough effect, not every such curve was filed as active;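 also: ME-180 reporter cells stimulated with EGF at its EC50 level; % is scaled to controls: 0 for no effect and ±100 for the full control effect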). The conditions noted are these: ME-180 AP-1-bla reporter, EGF-induced, beta-lactamase ratio, 5 h; at 7.69 µM (top of the series) unless noted. The method in brief:
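In this screen, ME-180 cells in Opti-MEM with 0.5% dialyzed FBS received EC50 EGF and compound titrations for 5 h. AP-1 reporter beta-lactamase was detected via CCF4 ratio, giving AC50 for positive and negative modulators.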

Test [3] can be described thus: NFAT Signaling Pathway (AID 444; active = well fitted curve in either direction with a large enough effect, not every such curve was filed as active;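 also: carbachol stimulus at about its EC50 of 1 µM final; % is scaled to controls: 0 for no effect and ±100 for the full control effect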). The conditions noted are these: Jurkat NFAT-bla M1, carbachol, beta-lactamase ratio, 5 h; at 7.69 µM (top of the series) unless noted. The method, boiled down:
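Read-out: CCF4 FRET ratio (460 nm/530 nm) after 1 h RT dye loading, used for %activity and AC50 from titration series. Cells: Jurkat NFAT-β-lactamase/M1 line, treated with compound plus 1 uM carbachol for 5 h, 37 °C.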

A short description of test [4]: Stat Signaling Pathway (AID 446; active = well fitted curve in either direction with a large enough effect, not every such curve was filed as active;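 also: ME-180 cervical cancer cells given 40 pM IL-6 alongside compound; SIE-controlled beta-lactamase reporter measured as 460/530 nm FRET emission ratio; % is scaled to controls: 0 for no effect and ±100 for the full control effect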). The conditions noted are these: ME-180 SIE beta-lactamase reporter, IL-6 stimulated, 5 h; at 7.69 µM (top of the series) unless noted. The method in brief: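 IL-6/STAT signaling read in ME-180 cells via an SIE beta-lactamase reporter. Stimulus was 40 pM IL-6 (its AC50) for 5 hrs, so both activation and inhibition register.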
Test [5] deals with Glucocorticoid receptor (Homo sapiens) (UniProt P04150). In words: GR-GFP Redistribution (AID 450;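 active = compounds whose dose series gives a full or clear partial fitted curve of increased nuclear translocation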; also: potency is read from the fitted curve at half-maximal effect). Conditions: U2OS GR-GFP nuclear translocation, laser cytometry, 2 h.
Test [6] shares this target. In words: GR-EFC Redistribution (AID 451; calls by dose curve; also: potency is read from the fitted curve at half-maximal effect). Conditions: CHO-K1 GR-EFC translocation, beta-gal luminescence, 2 h. The method in brief: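 Translocation of GR-ED fusion to nuclear EA restores b-gal, read by luminescence after 1 h room-temperature detection. Engineered CHO-K1 biosensor cells, 1,000/well, exposed 2 h at 37 C to titrations up to 46 uM final.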
Test [7] concerns the target Mitogen-activated protein kinase 10 (Mus musculus) (UniProt Q61831). In words: JNK3 AlphaScreen Assay (AID 530; active = well fitted curve in either direction with a large enough effect, not every such curve was filed as active;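 also: kinase came from lysate of stimulated human HepG2 cells; signal reports phosphorylation of biotinylated GST-cJun 1-79 at Ser73 with 10 µM ATP; % is scaled to controls: 0 for no effect and ±100 for the full control effect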). The conditions noted are these: JNK3 lysate, c-Jun phosphorylation; series mostly up to 57.1 µM. The method in brief:
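Compound titrations were preincubated 15 minutes at room temperature with substrate, antibody and pre-activated JNK3-containing HepG2 lysate. Reactions were started with 10 uM ATP and stopped with EDTA-containing bead buffer for AlphaScreen detection.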
(In general: In Alpha technology, singlet oxygen from a donor bead excites a nearby acceptor bead.)

The target of test [8] is 3',5'-cyclic-AMP phosphodiesterase 4B (Homo sapiens) (UniProt Q07343). In words: qHTS Assay for Inhibitors of PDE-IV (AID 607; active = well fitted activation curve with a large enough effect in the main read-out, with a control signal flat, not every such curve was filed as active; also: % of control where 0% means no effect). The conditions noted are these: HEK293 ACTOne CNG channel cells, membrane potential fluorescence; series mostly up to 22.9 µM. The method, boiled down:
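Live HEK293 cells with a modified cyclic nucleotide-gated (CNG) channel report intracellular cAMP via membrane-potential dye fluorescence (ex 535/em 590 nm). Endogenous PDE-IV was targeted. Compounds were tested at up to 22.9 uM final; RO 20-1724 100 uM served as control.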
(qHTS replaces the single test concentration by a dilution series.)

The target in test [9] is Dual specificity protein kinase CLK4 (Homo sapiens) (UniProt Q9HAZ1). In words: qHTS Assay for Inhibitors of CDC-like Kinase 4 (Kinase-Glo Assay) (AID 1770). Also: nearly all actives have a fitted effect of over 65% in size. Also: potency is read from the fitted curve at half-maximal effect. Conditions: recombinant Clk4, Kinase-Glo ATP depletion luminescence; series mostly up to 66.7 µM. The method, boiled down: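 25 nM Clk4 with 100 uM RS repeat peptide and 1 uM ATP (final) in Tris pH7.5, 10 mM MgCl2, 4.5 h at room temperature. Remaining ATP measured by Kinase-Glo luciferase luminescence.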

The target is the same in test [10]. In words: qHTS Assay for Inhibitors of CDC-like Kinase 4 (ADP-Glo Assay) (AID 1771). Also: nearly all actives have a fitted effect of over 70% in size. Also: potency is read from the fitted curve at half-maximal effect. The conditions noted are these: recombinant CLK4, ADP-Glo luminescence; series mostly up to 80 µM. The method in brief: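 25 nM Clk4 with 100 uM RS repeat peptide and 1 uM ATP (final) in buffer with 2 mM MgCl2, 0.5 mM EGTA, 2.5 mM DTT, 0.01% Triton X-100; 1 h at room temperature; ADP-Glo luminescence for ADP formed.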

Test [11] has the same target. In words: qHTS Assay for Inhibitors of CDC-like Kinase 4 (ADP-FP Assay) (AID 1795). Also: nearly all actives have a fitted effect of over 60% in size. Also: potency is read from the fitted curve at half-maximal effect. Conditions: Transcreener ADP fluorescence polarization; series mostly up to 50 µM. The method, boiled down: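 Recombinant Clk4 (6.25 nM) phosphorylated 100 uM RS repeat peptide with 1 uM ATP in 25 mM Tris pH 7.5, 10 mM MgCl2, 0.5 mM EGTA, 2.5 mM DTT, 0.01% Triton X-100 for 1 h. ADP was detected by Transcreener ADP2 competitive fluorescence polarization after 30 min at room temperature.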

Test [12] has as its target Ubiquitin carboxyl-terminal hydrolase 1 (Homo sapiens) (UniProt O94782). In words: Inhibitors of USP1/UAF1: Pilot qHTS (AID 504865).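 Also: rhodamine fluorescence freed from ubiquitin-rhodamine substrate followed over time; top concentration of the series differs between compounds; % is scaled to controls: 0 for no effect and ±100 for the full control effect; nearly all actives have a fitted effect of over 35% in size.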 Conditions: purified USP1/UAF1, Ub-rhodamine cleavage fluorescence; series mostly up to 54.9 µM. The method in brief: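 USP1/UAF1 complex at 1 nM preincubated 15 min at room temperature with compound, then Ub-Rho substrate added at 150 nM final. Fluorescence (480/540 nm) read kinetically in 50 mM HEPES pH 7.8, 0.5 mM EDTA, 1 mM TCEP, 0.1 mg/ml BSA, 0.01% Tween-20.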

Test [13] in a line: Primary qHTS for small molecule stabilizers of the endoplasmic reticulum resident proteome: Secreted ER Calcium Modulated Protein (SERCaMP) assay (AID 1508630). Also: % is scaled to controls: 0 for no effect and ±100 for the full control effect. Conditions: SH-SY5Y GLuc-SERCaMP (Gaussia luciferase released on ER calcium loss) secretion, thapsigargin, luminescence; series mostly up to 38.4 µM. The method in brief: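 GLuc-SERCaMP-expressing SH-SY5Y cells, pretreated 16 h with compound, are challenged with thapsigargin to empty ER calcium stores; after 4 h, coelenterazine is added directly to the medium and luminescence is imaged.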

Test [14] is described as follows: qHTS Assay for Identification of Small Molecule Agonists for Hypoxia Response Element Signaling Pathway (AID 914; active = well fitted activation curve with a large enough effect in the signal ratio, with a control signal flat, not every such curve was filed as active; the % refers to the signal ratio; also: % of control where 0% means no effect). The conditions noted are these: ME-180 (cervical carcinoma) HRE-bla reporter, beta-lactamase ratio, CoCl2, 17 h; activation: hits give high values. The method in brief: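 HRE-bla ME-180 cells with beta-lactamase reporter under hypoxia response element, compounds with EC50 CoCl2 for 17 hours at 37 C. CCF4 substrate, 460nm/530nm emission ratio gave %Activity; AC50 from titration series.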

Test [15] has as its target Cytochrome P450 3A4 (Homo sapiens) (UniProt P08684). In words: qHTS Assay for Activators of Cytochrome P450 3A4 (AID 885). Also: nearly all actives have a fitted effect of over 65% in size. Conditions: recombinant CYP3A4, Luciferin-PPXE luminescence, 60 min; series mostly up to 57.1 µM. The method, boiled down:
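Quantitative HTS format: compounds preincubated with 20nM human CYP3A4 and Luciferin-PPXE substrate at KM, reaction started by NADPH regeneration, stopped after 60 min, luciferase luminescence read 20 min later.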

Values without a mark were called inactive. Records with an inconclusive call do not appear. Calls of active or inactive are those of the source. Unless noted, calls follow the shape of the dose curve; as a rule, active = well fitted curve in the direction sought with a large enough effect; inconclusive = small, poorly fitted or top-dose-only effect, or another doubt; inactive = no such curve, though single readings can be large; an effect the other way counts as inactive or inconclusive.

Lysosomal acid glucosylceramidase (Homo sapiens), sequence (P04062 whole entry, looked up): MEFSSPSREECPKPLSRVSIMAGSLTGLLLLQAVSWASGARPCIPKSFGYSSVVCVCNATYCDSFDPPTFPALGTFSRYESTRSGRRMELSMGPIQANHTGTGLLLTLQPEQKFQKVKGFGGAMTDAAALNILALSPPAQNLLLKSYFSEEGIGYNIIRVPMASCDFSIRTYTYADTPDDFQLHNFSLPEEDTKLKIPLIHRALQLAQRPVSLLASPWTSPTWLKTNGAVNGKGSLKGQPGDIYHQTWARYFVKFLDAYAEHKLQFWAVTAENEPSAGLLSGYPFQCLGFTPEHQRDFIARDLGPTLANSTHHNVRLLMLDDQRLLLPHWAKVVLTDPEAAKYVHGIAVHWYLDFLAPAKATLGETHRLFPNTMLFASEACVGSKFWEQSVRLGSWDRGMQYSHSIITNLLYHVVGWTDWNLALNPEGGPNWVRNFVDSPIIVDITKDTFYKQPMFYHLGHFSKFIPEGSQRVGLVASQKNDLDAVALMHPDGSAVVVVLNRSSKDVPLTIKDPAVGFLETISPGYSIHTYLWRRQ
Dual specificity protein kinase CLK4 (Homo sapiens), sequence (Q9HAZ1 whole entry, looked up): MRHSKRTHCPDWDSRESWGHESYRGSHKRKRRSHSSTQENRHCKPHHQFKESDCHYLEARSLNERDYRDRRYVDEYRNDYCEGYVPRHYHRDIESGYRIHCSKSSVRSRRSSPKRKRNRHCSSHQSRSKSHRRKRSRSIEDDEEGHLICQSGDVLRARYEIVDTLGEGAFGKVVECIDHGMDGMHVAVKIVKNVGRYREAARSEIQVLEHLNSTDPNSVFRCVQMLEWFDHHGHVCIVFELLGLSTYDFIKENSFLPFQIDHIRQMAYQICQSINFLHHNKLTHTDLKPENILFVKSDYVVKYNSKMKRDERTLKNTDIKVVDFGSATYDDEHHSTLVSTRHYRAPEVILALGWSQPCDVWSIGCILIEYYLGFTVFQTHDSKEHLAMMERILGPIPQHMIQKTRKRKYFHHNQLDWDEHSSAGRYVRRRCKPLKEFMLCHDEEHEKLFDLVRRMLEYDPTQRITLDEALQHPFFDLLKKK
Ubiquitin carboxyl-terminal hydrolase 1 (Homo sapiens), sequence (O94782 whole entry, looked up): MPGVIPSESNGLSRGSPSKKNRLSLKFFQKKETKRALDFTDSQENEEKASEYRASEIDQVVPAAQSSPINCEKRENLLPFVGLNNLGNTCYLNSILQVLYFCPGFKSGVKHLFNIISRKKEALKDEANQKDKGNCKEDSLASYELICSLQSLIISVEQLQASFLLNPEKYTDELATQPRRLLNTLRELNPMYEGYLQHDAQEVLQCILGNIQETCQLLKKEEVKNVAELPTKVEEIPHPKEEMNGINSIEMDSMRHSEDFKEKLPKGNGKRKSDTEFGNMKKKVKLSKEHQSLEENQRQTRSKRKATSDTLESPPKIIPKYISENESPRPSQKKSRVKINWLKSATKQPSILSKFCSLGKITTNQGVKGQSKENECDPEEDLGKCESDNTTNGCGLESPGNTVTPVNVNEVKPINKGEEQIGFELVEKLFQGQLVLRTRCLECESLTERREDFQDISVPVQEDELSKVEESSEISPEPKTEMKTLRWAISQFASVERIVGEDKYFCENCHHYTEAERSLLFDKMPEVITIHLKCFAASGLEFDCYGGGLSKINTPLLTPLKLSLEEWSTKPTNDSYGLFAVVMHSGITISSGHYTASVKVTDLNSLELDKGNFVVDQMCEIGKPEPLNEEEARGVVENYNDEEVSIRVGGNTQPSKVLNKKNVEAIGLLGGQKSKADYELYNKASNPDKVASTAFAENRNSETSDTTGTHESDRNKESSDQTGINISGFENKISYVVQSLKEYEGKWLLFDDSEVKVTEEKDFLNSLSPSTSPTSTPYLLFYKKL
3',5'-cyclic-AMP phosphodiesterase 4B (Homo sapiens), sequence (Q07343 whole entry, looked up): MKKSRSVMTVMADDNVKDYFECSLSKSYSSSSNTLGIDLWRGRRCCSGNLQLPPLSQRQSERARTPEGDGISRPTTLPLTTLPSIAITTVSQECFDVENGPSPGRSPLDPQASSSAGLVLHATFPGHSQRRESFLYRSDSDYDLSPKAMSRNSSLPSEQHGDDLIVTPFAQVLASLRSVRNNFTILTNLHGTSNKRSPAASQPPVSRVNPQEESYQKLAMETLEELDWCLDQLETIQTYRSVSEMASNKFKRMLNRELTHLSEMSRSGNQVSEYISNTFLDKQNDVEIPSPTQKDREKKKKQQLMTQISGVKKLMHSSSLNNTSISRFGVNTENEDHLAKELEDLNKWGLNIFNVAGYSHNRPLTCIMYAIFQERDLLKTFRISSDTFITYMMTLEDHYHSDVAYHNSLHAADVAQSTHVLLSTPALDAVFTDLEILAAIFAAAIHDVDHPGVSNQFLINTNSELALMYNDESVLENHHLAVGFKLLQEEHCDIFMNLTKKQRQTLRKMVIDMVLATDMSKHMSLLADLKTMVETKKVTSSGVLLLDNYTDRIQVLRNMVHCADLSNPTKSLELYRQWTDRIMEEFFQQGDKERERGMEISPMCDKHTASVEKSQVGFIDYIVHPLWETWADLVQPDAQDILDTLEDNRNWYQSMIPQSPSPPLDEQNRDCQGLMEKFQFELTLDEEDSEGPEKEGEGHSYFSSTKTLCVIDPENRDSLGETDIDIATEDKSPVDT
Glucocorticoid receptor (Homo sapiens), sequence (P04150 whole entry, looked up, the tested form may be a part): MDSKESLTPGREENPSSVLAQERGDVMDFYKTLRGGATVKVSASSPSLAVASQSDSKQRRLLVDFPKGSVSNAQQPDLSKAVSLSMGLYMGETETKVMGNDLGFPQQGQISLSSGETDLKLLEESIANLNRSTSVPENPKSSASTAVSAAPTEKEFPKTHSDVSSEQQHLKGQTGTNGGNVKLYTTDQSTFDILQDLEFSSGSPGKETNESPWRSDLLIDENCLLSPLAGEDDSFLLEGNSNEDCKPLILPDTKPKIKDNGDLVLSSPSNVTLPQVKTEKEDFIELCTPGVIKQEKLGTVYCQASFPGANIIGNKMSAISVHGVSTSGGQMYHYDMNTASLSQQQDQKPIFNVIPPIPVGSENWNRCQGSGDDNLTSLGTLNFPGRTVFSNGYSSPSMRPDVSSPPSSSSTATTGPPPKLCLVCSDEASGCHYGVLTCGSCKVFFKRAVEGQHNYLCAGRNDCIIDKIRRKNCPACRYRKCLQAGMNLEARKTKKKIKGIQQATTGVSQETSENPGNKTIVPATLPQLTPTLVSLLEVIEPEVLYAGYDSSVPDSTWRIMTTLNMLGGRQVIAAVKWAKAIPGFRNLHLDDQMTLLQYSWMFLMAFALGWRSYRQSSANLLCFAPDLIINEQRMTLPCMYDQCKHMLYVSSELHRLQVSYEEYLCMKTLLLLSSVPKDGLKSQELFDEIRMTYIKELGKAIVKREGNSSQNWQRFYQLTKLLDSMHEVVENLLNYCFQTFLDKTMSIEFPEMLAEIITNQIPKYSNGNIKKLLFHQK
Cytochrome P450 3A4 (Homo sapiens), sequence (P08684 whole entry, looked up): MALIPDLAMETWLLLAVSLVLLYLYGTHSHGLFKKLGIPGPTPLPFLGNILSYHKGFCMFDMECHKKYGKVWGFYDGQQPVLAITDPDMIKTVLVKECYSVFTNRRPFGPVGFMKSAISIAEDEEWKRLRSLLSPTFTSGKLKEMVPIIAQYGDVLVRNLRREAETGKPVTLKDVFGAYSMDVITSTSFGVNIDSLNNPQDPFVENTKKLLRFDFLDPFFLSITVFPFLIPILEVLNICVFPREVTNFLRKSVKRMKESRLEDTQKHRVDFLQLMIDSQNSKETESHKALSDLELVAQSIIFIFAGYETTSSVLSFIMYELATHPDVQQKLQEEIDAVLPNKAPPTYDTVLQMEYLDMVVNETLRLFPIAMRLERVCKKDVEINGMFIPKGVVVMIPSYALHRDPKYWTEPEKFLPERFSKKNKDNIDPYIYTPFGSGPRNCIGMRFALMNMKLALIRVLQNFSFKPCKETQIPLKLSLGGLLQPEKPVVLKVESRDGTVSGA

Consider `COc1ccc(Oc2ncc3ncc(=O)n(-c4ccc(OC)cc4)c3n2)cc1`, for which the Potency is > 11.4 µM in test [1]; > 9.22 µM in test [5]; > 46 µM in test [6]; 2.82 µM (active) in test [9]; 2 µM (active) in [10]; 4.47 µM (active) in test [11]. The activity change, negative = inhibition in test [2] is -24.9%; in [3] it was -12.3%. In [4], the activity, negative = inhibition was -13.9%. Besides, the Potency result in test [7], in test [8] and in test [12] was “inactive” in each case. Moreover, the result in test [13] was inactive.
In the case of `Cc1nc2cncnc2n(Cc2ccccc2Cl)c1=O`, the results for the Potency in [1], in [5] and in [6] were > 11.4 µM, > 9.22 µM and > 46 µM, respectively. Also, the activity change, negative = inhibition is -18% in [2] and -1.6% in test [3]. The activity, negative = inhibition in test [4] is -18.9%. For the same compound, the Potency result in [7], in test [9], in test [10], in [11] and in test [12] was “inactive” each time. Also, the outcome in test [13] was inactive.
Consider `COc1ncc2nc(C)c(=O)n(Cc3ccc(F)cc3)c2n1`, for which the figures for the Potency in test [1], in [5] and in [6] were > 11.4 µM, > 9.22 µM and > 46 µM, respectively. In addition, the activity change, negative = inhibition in test [2] is -12.3%; in test [3], -2.65%. In addition, in test [4], the activity, negative = inhibition is -17.5%. Moreover, the Potency result in test [7], in test [8], in [9], in test [10], in test [11] and in [12] was “inactive” each time. The result in test [13] was inactive.
For the compound `COCCn1c(=O)cnc2cnc(N3CCOCC3)nc21`, the Potency in test [1] is > 11.4 µM; in test [5] it was > 9.22 µM; in test [6], > 46 µM. For the same compound, the activity change, negative = inhibition in [2] is 8.71%; in [3], -0.664%. For the same compound, the activity, negative = inhibition in [4] was -12.6%. The Potency result in [7], in test [8], in test [9], in test [10], in [11] and in [12] was “inactive” throughout. The activation in test [14] was -5.07%. For the same compound, the outcome in test [13] was inactive.
Take `COc1ncc2nc(-c3ccc(Cl)cc3)c(=O)n(CCC#N)c2n1`: the Potency in test [1] is > 11.4 µM; in test [5] it was > 9.22 µM; in test [6], > 46 µM. Also, the results for the activity change, negative = inhibition in test [2] and in test [3] were -9.68% and 3.96%, respectively. In test [4], the activity, negative = inhibition was -4.68%. For the same compound, the Potency entry in [7], in [8], in test [9], in test [10], in [11] and in [12] was “inactive” in each case. Besides, the result in [13] was inactive.
Regarding `COCCNc1nc(-c2ccoc2)nc2ccccc12`, the Potency is > 11.4 µM in test [1], > 46 µM in [5] and > 46 µM in test [6]. The activity change, negative = inhibition in [2] was 1.3%; in [3] it was -13.7%. For the same compound, the activity, negative = inhibition in test [4] is 8.88%. Besides, the Potency entry in [7], in test [15], in [9], in test [10], in test [11] and in test [12] was “inactive” throughout. Also, the result in test [13] was inactive.
`Cn1c(=O)c(CCc2ccccc2)nc2cnc(N3CCOCC3)nc21`: the Potency in test [1] is > 11.4 µM; in test [5], > 9.22 µM; in [6], > 46 µM. The results for the activity change, negative = inhibition in test [2] and in [3] were -10.6% and 10.9%, respectively. Also, the activity, negative = inhibition in [4] is 1.67%. For the same compound, the Potency entry in [7], in test [8], in test [9], in test [10], in test [11] and in test [12] was “inactive” each time. In addition, the result in test [13] was inactive.

Values taken from PubChem BioAssay (NCATS).
